From PubChem BioAssay (NCATS)
Inconclusive results are not listed. The source made the active and inactive calls. Calls come from the whole dose curve; as a rule, active = well fitted curve in the direction sought with a large enough effect; inconclusive = small, poorly fitted or top-dose-only effect, or another doubt; inactive = no such curve, though single readings can be large; an effect the other way counts as inactive or inconclusive.

How the values were obtained:
NIH3T3 = assay: Cytotoxic Profiling of Annotated Libraries Using Quantitative High-Throughput Screening (AID 1296008); conditions: Five cell lines viability, CellTiter-Glo ATP luminescence, 48-72 h; active compounds read low; note: nearly all actives have a fitted effect of over 60% in size
Summary of the method: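 Cytotoxicity was measured as CellTiter-Glo ATP luminescence, read after 10 min at room temperature. Compound treatment of the cells lasted 48 or 72 hr at 37 degrees Celsius in a qHTS format.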

HACAT = assay: qHTS assay to identify novel small-molecules to repurpose for Merkel cell carcinoma treatment (AID 1296009); conditions: MCC and control cell lines, CellTiter-Glo viability, 72 h; at 44.8 µM (top of the series) unless noted; note: nearly all actives have a fitted effect of over 60% in size
Summary of the method: (§1)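 72 hr, 37 degree celsius; NPC 8-pt / MIPE 11-pt dose response; compound pinned in DMSO; CellTiter-Glo, 10 min RT, luminescence; normalized to no-cell and DMSO controls.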

MCC-13 = assay: as above; conditions: MCC and control cell lines, CellTiter-Glo viability, 72 h; series mostly up to 46 µM
Summary of the method: as §1

MCC-26 = assay: as above; conditions: MCC and control cell lines, CellTiter-Glo viability, 72 h; series mostly up to 46 µM
Summary of the method: as §1

MKL-1 = assay: as above; conditions: MCC and control cell lines, CellTiter-Glo viability, 72 h; series mostly up to 46 µM
Summary of the method: as §1

MKL-2 = assay: as above; conditions: MCC and control cell lines, CellTiter-Glo viability, 72 h; series mostly up to 46 µM
Summary of the method: as §1

UISO = assay: as above; conditions: MCC and control cell lines, CellTiter-Glo viability, 72 h; series mostly up to 46 µM
Summary of the method: as §1

WaGa = assay: as above; conditions: MCC and control cell lines, CellTiter-Glo viability, 72 h; series mostly up to 46 µM
Summary of the method: as §1

C33A = assay: Primary qHTS to identify gynecologic anti-cancer compounds using libraries of approved drugs and bioactive compounds (AID 1345084); conditions: Gynecologic cancer cell panel viability, ATPlite luminescence, 48 h; series mostly up to 57.5 µM; note: nearly all actives have a fitted effect of over 55% in size
Summary of the method: (§2)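 In this quantitative HTS, cell killing is estimated from loss of ATP-dependent luciferase light. Cells see five compound concentrations over a 48 h exposure.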

CAOV3 = assay: as above; conditions: Gynecologic cancer cell panel viability, ATPlite luminescence, 48 h; series mostly up to 57.5 µM
Summary of the method: as §2

CASKI = assay: as above; conditions: Gynecologic cancer cell panel viability, ATPlite luminescence, 48 h; series mostly up to 57.5 µM
Summary of the method: as §2

Es-2 = assay: as above; conditions: Gynecologic cancer cell panel viability, ATPlite luminescence, 48 h; series mostly up to 57.5 µM
Summary of the method: as §2

HeLa = assay: as above; conditions: Gynecologic cancer cell panel viability, ATPlite luminescence, 48 h; series mostly up to 57.5 µM
Summary of the method: as §2

Hek293T = assay: as above; conditions: Gynecologic cancer cell panel viability, ATPlite luminescence, 48 h, control line for the selectivity index; series mostly up to 57.5 µM
Summary of the method: as §2

JEG-3 = assay: as above; conditions: Gynecologic cancer cell panel viability, ATPlite luminescence, 48 h; series mostly up to 57.5 µM
Summary of the method: as §2

OV90 = assay: as above; conditions: Gynecologic cancer cell panel viability, ATPlite luminescence, 48 h; series mostly up to 57.5 µM
Summary of the method: as §2

PA-1 = assay: as above; conditions: Gynecologic cancer cell panel viability, ATPlite luminescence, 48 h; series mostly up to 57.5 µM
Summary of the method: as §2

SKOV3 = assay: as above; conditions: Gynecologic cancer cell panel viability, ATPlite luminescence, 48 h; series mostly up to 57.5 µM
Summary of the method: as §2
% is set by controls: 0 for no effect and ±100 for the full control effect.

Nc1ccncc1N
inactive: max response (NIH3T3) -1.29% | outcome (HACAT) | outcome (MCC-13) | outcome (MCC-26) | outcome (MKL-1) | outcome (MKL-2) | outcome (UISO) | outcome (WaGa) | outcome (C33A) | outcome (CAOV3) | outcome (CASKI) | outcome (Es-2) | outcome (HeLa) | outcome (Hek293T) | outcome (JEG-3) | Potency (OV90) | outcome (PA-1) | outcome (SKOV3)

C[C@@H]1CCC[C@H](C)N1
inactive: max response (NIH3T3) 4.6% | outcome (HACAT) | outcome (MCC-13) | outcome (MCC-26) | outcome (MKL-1) | outcome (MKL-2) | outcome (UISO) | outcome (WaGa) | outcome (C33A) | outcome (CAOV3) | outcome (CASKI) | outcome (Es-2) | outcome (HeLa) | outcome (Hek293T) | outcome (JEG-3) | Potency (OV90) | outcome (PA-1) | outcome (SKOV3)

Cc1cc(-n2nc3ccc(Cl)cc3n2)c(O)c(C(C)(C)C)c1
inactive: max response (NIH3T3) 3.2% | outcome (HACAT) | outcome (MCC-13) | outcome (MCC-26) | outcome (MKL-1) | outcome (MKL-2) | outcome (UISO) | outcome (WaGa) | outcome (C33A) | outcome (CAOV3) | outcome (CASKI) | outcome (Es-2) | outcome (HeLa) | outcome (Hek293T) | outcome (JEG-3) | Potency (OV90) | outcome (PA-1) | outcome (SKOV3)

CC[N+](C)(CC)CCOC(=O)C1c2ccccc2Oc2ccccc21
inactive: max response (NIH3T3) 2.85% | outcome (HACAT) | outcome (MCC-13) | outcome (MCC-26) | outcome (MKL-1) | outcome (MKL-2) | outcome (UISO) | outcome (WaGa) | outcome (C33A) | outcome (CASKI) | outcome (Es-2) | outcome (HeLa) | outcome (Hek293T) | outcome (JEG-3) | Potency (OV90) | outcome (PA-1)

CCN(CC)CC1CCCCN1CC(=O)N1c2ccccc2C(=O)Nc2cccnc21 (stereo not drawn)
inactive: max response (NIH3T3) 4.32% | outcome (HACAT) | outcome (MCC-13) | outcome (MCC-26) | outcome (MKL-1) | outcome (MKL-2) | outcome (UISO) | outcome (WaGa) | outcome (C33A) | outcome (CAOV3) | outcome (CASKI) | outcome (Es-2) | outcome (HeLa) | outcome (Hek293T) | outcome (JEG-3) | Potency (OV90) | outcome (PA-1) | outcome (SKOV3)

CC(C)(C)NCC(O)COc1cccc2c1CCC(=O)N2 (stereo not drawn)
inactive: max response (NIH3T3) 3.67% | outcome (HACAT) | outcome (MCC-13) | outcome (MCC-26) | outcome (MKL-1) | outcome (MKL-2) | outcome (UISO) | outcome (WaGa) | outcome (C33A) | outcome (CAOV3) | outcome (CASKI) | outcome (Es-2) | outcome (HeLa) | outcome (Hek293T) | outcome (JEG-3) | Potency (OV90) | outcome (PA-1) | outcome (SKOV3)

C/C(=C(\CCO)SS/C(CCO)=C(\C)N(C=O)Cc1cnc(C)nc1N)N(C=O)Cc1cnc(C)nc1N
inactive: max response (NIH3T3) -2.04% | outcome (HACAT) | outcome (MCC-13) | outcome (MCC-26) | outcome (MKL-1) | outcome (MKL-2) | outcome (UISO) | outcome (WaGa) | outcome (C33A) | outcome (CAOV3) | outcome (CASKI) | outcome (Es-2) | outcome (HeLa) | outcome (Hek293T) | outcome (JEG-3) | Potency (OV90) | outcome (PA-1) | outcome (SKOV3)

Cc1c(Cn2ccnc2)c2ccccc2n1CCC(=O)O
inactive: max response (NIH3T3) 3.45% | outcome (HACAT) | outcome (MCC-13) | outcome (MCC-26) | outcome (MKL-1) | outcome (MKL-2) | outcome (UISO) | outcome (WaGa) | outcome (C33A) | outcome (CASKI) | outcome (Es-2) | outcome (HeLa) | outcome (Hek293T) | outcome (JEG-3) | Potency (OV90) | outcome (PA-1)

C[C@H]1COc2c(C3(N)CC3)c(F)cc3c(=O)c(C(=O)O)cn1c23
inactive: max response (NIH3T3) 1.93% | outcome (HACAT) | outcome (MCC-13) | outcome (MCC-26) | outcome (MKL-1) | outcome (MKL-2) | outcome (UISO) | outcome (WaGa) | outcome (C33A) | outcome (CASKI) | outcome (Es-2) | outcome (HeLa) | outcome (Hek293T) | outcome (JEG-3) | Potency (OV90) | outcome (PA-1) | outcome (SKOV3)

O[C@@H]1CO[C@H]2[C@@H]1OC[C@@H]2O
inactive: max response (NIH3T3) 4.37% | outcome (HACAT) | outcome (MCC-13) | outcome (MCC-26) | outcome (MKL-1) | outcome (MKL-2) | outcome (UISO) | outcome (WaGa) | outcome (C33A) | outcome (CAOV3) | outcome (CASKI) | outcome (Es-2) | outcome (HeLa) | outcome (Hek293T) | outcome (JEG-3) | Potency (OV90) | outcome (PA-1) | outcome (SKOV3)

C1CCN2C[C@@H]3C[C@@H](CN4CCCC[C@@H]34)[C@H]2C1
inactive: max response (NIH3T3) 3.41% | outcome (HACAT) | outcome (MCC-13) | outcome (MCC-26) | outcome (MKL-1) | outcome (MKL-2) | outcome (UISO) | outcome (WaGa) | outcome (C33A) | outcome (CAOV3) | outcome (CASKI) | outcome (Es-2) | outcome (HeLa) | outcome (Hek293T) | outcome (JEG-3) | outcome (PA-1) | outcome (SKOV3)

C=CCSCC1Nc2cc(Cl)c(S(N)(=O)=O)cc2S(=O)(=O)N1 (stereo not drawn)
inactive: max response (NIH3T3) 4.06% | outcome (HACAT) | outcome (MCC-13) | outcome (MCC-26) | outcome (MKL-1) | outcome (MKL-2) | outcome (UISO) | outcome (WaGa) | outcome (C33A) | outcome (CASKI) | outcome (Es-2) | outcome (HeLa) | outcome (Hek293T) | outcome (JEG-3) | Potency (OV90) | outcome (PA-1) | outcome (SKOV3)

CC(=O)OC[C@H]1O[C@@](COC(C)=O)(O[C@H]2O[C@H](COC(C)=O)[C@@H](OC(C)=O)[C@H](OC(C)=O)[C@H]2OC(C)=O)[C@@H](OC(C)=O)[C@@H]1OC(C)=O
inactive: max response (NIH3T3) 2.21% | outcome (HACAT) | outcome (MCC-13) | outcome (MCC-26) | outcome (MKL-1) | outcome (MKL-2) | outcome (UISO) | outcome (WaGa) | outcome (C33A) | outcome (CASKI) | outcome (Es-2) | outcome (HeLa) | outcome (Hek293T) | outcome (JEG-3) | Potency (OV90) | outcome (PA-1) | outcome (SKOV3)

CCCNC(C)(C)COC(=O)c1ccccc1
inactive: max response (NIH3T3) 4.95% | outcome (HACAT) | outcome (MCC-13) | outcome (MCC-26) | outcome (MKL-1) | outcome (MKL-2) | outcome (UISO) | outcome (WaGa) | outcome (C33A) | outcome (CASKI) | outcome (Es-2) | outcome (HeLa) | outcome (Hek293T) | outcome (JEG-3) | Potency (OV90) | outcome (PA-1) | outcome (SKOV3)
